# According to PubChem BioAssay:
# Several values for one entry are separate records, joined by “and”; a condition that tells them apart may be missing. Equal values may be shown once. Activity calls are given as the source filed them.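 The calls were made as follows, unless noted: active = thallium flux through the channel raised or lowered by more than 3 SD from vehicle-only wells, actives on both sides; inactive = the rest.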
# How the values were obtained:
# [1] = liver-stage malaria parasite growth inhibition, primary screen, cell-based, HepG2, luciferase luminescence, HepG2 viability (AID 624349; in the data active = parasite load remaining mostly below about 12%, no sharp cut-off; inactive = mostly above about 10%;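 also: 100% = mean of DMSO negative control wells on the same plate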); details: P. berghei liver stage in HepG2, luciferase luminescence, concentration not given here; parasite load remaining: stronger effect = lower value; viability: measured here: HepG2 viability without parasites
# [2] = Cy5 fluorescence interference with SSB-bound oligo, artefact control for HCV NS3 helicase inhibitor project, biochemical, NIH Clinical Collection, E. coli SSB (AID 743268; call rule not given here)
# [3] = system: Hepatitis C virus NS3 helicase; assay: HCV NS3 helicase inhibitors, primary screen, biochemical, fluorescence polarization, NIH Clinical Collection (AID 743270; call rule not given here); details: NS3 helicase binding to Cy5-dT15 DNA, stronger effect = higher value, concentration not given here
# [4] = biological target: Single-stranded DNA-binding protein (Escherichia coli (strain K12)) (UniProt P0AGE0); assay: E. coli SSB displacement from DNA, counter-screen for HCV NS3 helicase inhibitor project, biochemical, fluorescence polarization, NIH Clinical Collection (AID 743271; in the data active = inhibition above about 28%); details: stronger effect = higher value, concentration not given here
# [5] = fluorescence interference in NS3h assay format, artefact control for HCV NS3 helicase inhibitor project, biochemical, NIH Clinical Collection (AID 743272; call rule not given here;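 also: HCV NS3 helicase with a Cy5 labelled single stranded DNA probe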); details: fluorescence interference counterscreen, stronger effect = lower value
# [6] = modulation of C. elegans fzo-1 (AID 1259413; call rule not given here;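 also: fzo-1 mutant C. elegans worms in liquid wells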); details: C. elegans fzo-1 modulator screen, mean read-out; stronger effect = higher value
# [7] = sensitizers of A549 cells to miR-34 induction, primary screen, imaging, A549 dox-inducible miR-34, nuclei and caspase counts (AID 1347080;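 active = compounds whose cell count with miR-34 switched on is under 0.7 times the count with it off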); details: A549 miR-34 inducible, Hoechst nuclei count, 48 h
# [8] = survival rescue of mitochondrial mutant cells in low glucose, primary screen, MELAS cybrids, Rieske KO mouse fibroblasts, CellTiter-Glo (AID 1508586;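 active = mean z-score across replicates of 1.96 or higher in either the MELAS or the Rieske mutant cell line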;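 also: z relative to plate mean and SD of compound and empty wells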)
# [9] = viability rescue of complex I mutant cybrids, primary screen, cell-based, galactose medium, ATP luminescence (AID 1645843;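 active = z-score of at least 1.8 in each of two replicates, scored against plate mean and spread of sample wells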;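 also: positive z means more ATP and so rescue of galactose-driven cybrid death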); details: complex I mutant cybrid cells, 72 h, stronger effect = higher value
# F380Y = assay: modulators of BK channel variants, profiling panel, selectivity assay, cell-based, U2OS BacMam, thallium flux, beta subunits (AID 1259406); details: at 30 µM;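 also: initial slope of Thallos dye fluorescence rise after thallium is added; log ratio against the mean of 0.3% DMSO vehicle wells on the same plate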
# F380Y/beta1 = assay: as above; details: at 30 µM
# F380Y/beta2Delta = assay: as above; details: at 30 µM
# F380Y/beta4 = assay: as above; details: at 30 µM
# [10] = biological target: Calcium-activated potassium channel subunit alpha-1 (Homo sapiens) + Leucine-rich repeat-containing protein 26 (Homo sapiens) (UniProt Q12791+Q2I0M4); assay: as above; details: F380Y/Slo1WT/gamma1, at 30 µM
# Chain of Calcium-activated potassium channel subunit alpha-1 (Homo sapiens) + Leucine-rich repeat-containing protein 26 (Homo sapiens) (Q2I0M4 whole entry, looked up, one chain of several): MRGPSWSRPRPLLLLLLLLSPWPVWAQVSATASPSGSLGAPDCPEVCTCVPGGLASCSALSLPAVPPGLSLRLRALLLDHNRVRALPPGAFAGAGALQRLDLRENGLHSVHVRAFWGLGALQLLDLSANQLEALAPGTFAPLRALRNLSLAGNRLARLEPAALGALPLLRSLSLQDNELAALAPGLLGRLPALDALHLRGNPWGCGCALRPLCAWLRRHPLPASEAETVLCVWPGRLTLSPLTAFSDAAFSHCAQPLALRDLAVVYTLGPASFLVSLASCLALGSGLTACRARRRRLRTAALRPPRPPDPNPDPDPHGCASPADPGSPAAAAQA
# R275C = assay: as above; details: at 30 µM
# R275C/beta1 = assay: as above; details: at 30 µM
# R275C/beta2Delta = assay: as above; details: at 30 µM
# R275C/beta4 = assay: as above; details: at 30 µM
# R275C/Slo1WT/beta2 = assay: as above; details: at 30 µM
# [11] = ovarian cancer cell viability with rucaparib, profiling panel, oncology-focused library, rucaparib conditional (AID 1508598;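 active = normalized viability below 100% at a tested concentration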); details: patient-derived ovarian cancer cells, CellTiter-Glo viability, 144 h, stronger effect = lower value
# [12] = stronger effect = lower value, cell number ratio, induced over uninduced
# [13] = measured here: relative caspase fold change +Dox/-Dox
# [14] = measured here: total cells with miR-34 induction, stronger effect = lower value
# [15] = measured here: total cells without miR-34 induction
# [16] = MELAS cybrid survival, CellTiter-Glo 48 h, stronger effect = higher value
# [17] = Rieske KO mouse fibroblast survival, CellTiter-Glo 72 h
compound,measurement,setting,value
NC(Cc1cc(I)c(Oc2ccc(O)c(I)c2)c(I)c1)C(=O)O (stereo unspecified),parasite load remaining,[1],39.9% (inactive)
same,viability,[1],106%
same,fluorescence ratio,[2],0.99 (inactive)
same,inhibition,[3],-1.36% (inactive)
same,inhibition,[4],1.81% (inactive)
same,fluorescence ratio,[5],0.92 (inactive)
same,mean signal,[6],230 (inactive)
same,fold change,[7]; [12],0.986 (inactive) and 0.874 (inactive)
same,fold change,[7]; [13],1.58 and 0.636
same,cell count,[7]; [14],9780 and 7770
same,cell count,[7]; [15],9910 and 8890
same,z-score,[8]; [16],-0.101 (inactive)
same,z-score,[8]; [17],0.0136
same,z-score,[9],-1.5 (inactive)
same,log fold change Tl+ flux,F380Y,0.0253 (inactive)
same,log fold change Tl+ flux,F380Y/beta1,0.112 (inactive)
same,log fold change Tl+ flux,F380Y/beta2Delta,0.058 (inactive)
same,log fold change Tl+ flux,F380Y/beta4,0.107 (active)
same,log fold change Tl+ flux,[10],0.0742 (inactive)
same,log fold change Tl+ flux,R275C,0.047 (inactive)
same,log fold change Tl+ flux,R275C/beta1,0.0451 (inactive)
same,log fold change Tl+ flux,R275C/beta2Delta,0.136 (active)
same,log fold change Tl+ flux,R275C/beta4,0.254 (active)
same,log fold change Tl+ flux,R275C/Slo1WT/beta2,-0.125 (active)
Nc1nc(Cl)nc2c1ncn2[C@H]1C[C@H](O)[C@@H](CO)O1,parasite load remaining,[1],10.3% (inactive)
same,viability,[1],71.4%
same,fluorescence ratio,[2],1.02 (inactive)
same,inhibition,[3],-1.09% (inactive)
same,inhibition,[4],-3.54% (inactive)
same,fluorescence ratio,[5],0.99 (inactive)
same,mean signal,[6],237 (inactive)
same,z-score,[8]; [16],1.38
same,z-score,[8]; [17],3.04
same,viability,"[11]; at 0.000305 µM, OCI-C5x cells, with rucaparib 10 µM, 100% = cells with rucaparib alone",104% (inactive)
same,viability,"[11]; at 0.000305 µM, OCI-C5x cells, without rucaparib",113% (inactive)
same,viability,"[11]; at 0.000305 µM, OCI-P5x cells, with rucaparib 20 µM, 100% = cells with rucaparib alone",106% (inactive)
same,viability,"[11]; at 0.000305 µM, OCI-P5x cells, without rucaparib",108% (inactive)
same,viability,"[11]; at 0.00122 µM, OCI-C5x cells, with rucaparib 10 µM, 100% = cells with rucaparib alone",101% (inactive)
same,viability,"[11]; at 0.00122 µM, OCI-C5x cells, without rucaparib",115% (inactive)
same,viability,"[11]; at 0.00122 µM, OCI-P5x cells, with rucaparib 20 µM, 100% = cells with rucaparib alone",108% (inactive)
same,viability,"[11]; at 0.00122 µM, OCI-P5x cells, without rucaparib",110% (inactive)
same,viability,"[11]; at 0.00488 µM, OCI-C5x cells, with rucaparib 10 µM, 100% = cells with rucaparib alone",96% (active)
same,viability,"[11]; at 0.00488 µM, OCI-C5x cells, without rucaparib",113% (inactive)
same,viability,"[11]; at 0.00488 µM, OCI-P5x cells, with rucaparib 20 µM, 100% = cells with rucaparib alone",106% (inactive)
same,viability,"[11]; at 0.00488 µM, OCI-P5x cells, without rucaparib",106% (inactive)
same,viability,"[11]; at 0.0195 µM, OCI-C5x cells, with rucaparib 10 µM, 100% = cells with rucaparib alone",111% (inactive)
same,viability,"[11]; at 0.0195 µM, OCI-C5x cells, without rucaparib",111% (inactive)
same,viability,"[11]; at 0.0195 µM, OCI-P5x cells, with rucaparib 20 µM, 100% = cells with rucaparib alone",108% (inactive)
same,viability,"[11]; at 0.0195 µM, OCI-P5x cells, without rucaparib",91.4% (active)
same,viability,"[11]; at 0.0781 µM, OCI-C5x cells, with rucaparib 10 µM, 100% = cells with rucaparib alone",105% (inactive)
same,viability,"[11]; at 0.0781 µM, OCI-C5x cells, without rucaparib",109% (inactive)
same,viability,"[11]; at 0.0781 µM, OCI-P5x cells, with rucaparib 20 µM, 100% = cells with rucaparib alone",107% (inactive)
same,viability,"[11]; at 0.0781 µM, OCI-P5x cells, without rucaparib",76.7% (active)
same,viability,"[11]; at 0.313 µM, OCI-C5x cells, with rucaparib 10 µM, 100% = cells with rucaparib alone",112% (inactive)
same,viability,"[11]; at 0.313 µM, OCI-C5x cells, without rucaparib",95.6% (active)
same,viability,"[11]; at 0.313 µM, OCI-P5x cells, with rucaparib 20 µM, 100% = cells with rucaparib alone",88.9% (active)
same,viability,"[11]; at 0.313 µM, OCI-P5x cells, without rucaparib",50.8% (active)
same,viability,"[11]; at 1.25 µM, OCI-C5x cells, with rucaparib 10 µM, 100% = cells with rucaparib alone",95.8% (active)
same,viability,"[11]; at 1.25 µM, OCI-C5x cells, without rucaparib",94.4% (active)
same,viability,"[11]; at 1.25 µM, OCI-P5x cells, with rucaparib 20 µM, 100% = cells with rucaparib alone",50.8% (active)
same,viability,"[11]; at 1.25 µM, OCI-P5x cells, without rucaparib",37% (active)
same,viability,"[11]; at 5 µM, OCI-C5x cells, with rucaparib 10 µM, 100% = cells with rucaparib alone",72.5% (active)
same,viability,"[11]; at 5 µM, OCI-C5x cells, without rucaparib",54.1% (active)
same,viability,"[11]; at 5 µM, OCI-P5x cells, with rucaparib 20 µM, 100% = cells with rucaparib alone",35.7% (active)
same,viability,"[11]; at 5 µM, OCI-P5x cells, without rucaparib",18.1% (active)
same,log fold change Tl+ flux,F380Y,-0.0268 (inactive)
same,log fold change Tl+ flux,F380Y/beta1,-0.0427 (inactive)
same,log fold change Tl+ flux,F380Y/beta2Delta,-0.00452 (inactive)
same,log fold change Tl+ flux,F380Y/beta4,-0.0201 (inactive)
same,log fold change Tl+ flux,[10],-0.0394 (inactive)
same,log fold change Tl+ flux,R275C,0.0195 (inactive)
same,log fold change Tl+ flux,R275C/beta1,0.022 (inactive)
same,log fold change Tl+ flux,R275C/beta2Delta,0.0372 (inactive)
same,log fold change Tl+ flux,R275C/beta4,0.000993 (inactive)
same,log fold change Tl+ flux,R275C/Slo1WT/beta2,0.0197 (inactive)
CC(=O)C1(O)CCC2C3CC(C)C4=CC(=O)C=CC4(C)C3(F)C(O)CC21C (stereo unspecified),parasite load remaining,[1],94.8% (inactive)
same,viability,[1],93.8%
same,fluorescence ratio,[2],1.07 (inactive)
same,inhibition,[3],-0.45% (inactive)
same,inhibition,[4],-0.48% (inactive)
same,fluorescence ratio,[5],1 (inactive)
same,mean signal,[6],265 (inactive)
same,fold change,[7]; [12],0.925 (inactive)
same,fold change,[7]; [13],2.07
same,cell count,[7]; [14],7970
same,cell count,[7]; [15],8610
same,z-score,[9],-0.02 (inactive)
same,log fold change Tl+ flux,F380Y,-0.0303 (inactive)
same,log fold change Tl+ flux,F380Y/beta1,0.0429 (inactive)
same,log fold change Tl+ flux,F380Y/beta2Delta,-0.0137 (inactive)
same,log fold change Tl+ flux,F380Y/beta4,-0.0225 (inactive)
same,log fold change Tl+ flux,[10],-0.014 (inactive)
same,log fold change Tl+ flux,R275C,-0.0154 (inactive)
same,log fold change Tl+ flux,R275C/beta1,0.00875 (inactive)
same,log fold change Tl+ flux,R275C/beta2Delta,-0.0161 (inactive)
same,log fold change Tl+ flux,R275C/beta4,0.055 (inactive)
same,log fold change Tl+ flux,R275C/Slo1WT/beta2,0.00372 (inactive)
CCOC(=O)[C@@H](CCc1ccccc1)N[C@@H](C)C(=O)N1CCC[C@H]1C(=O)O,parasite load remaining,[1],41.4% (inactive)
same,viability,[1],126%
same,fluorescence ratio,[2],1.05 (inactive)
same,inhibition,[3],-10.4% (inactive)
same,inhibition,[4],-0.48% (inactive)
same,fluorescence ratio,[5],1 (inactive)
same,mean signal,[6],237 (inactive)
same,fold change,[7]; [12],0.958 (inactive)
same,fold change,[7]; [13],0.517
same,cell count,[7]; [14],11000
same,cell count,[7]; [15],11500
same,z-score,[9],0.835 (inactive)
same,log fold change Tl+ flux,F380Y,0.0242 (inactive)
same,log fold change Tl+ flux,F380Y/beta1,0.0697 (inactive)
same,log fold change Tl+ flux,F380Y/beta2Delta,0.00383 (inactive)
same,log fold change Tl+ flux,F380Y/beta4,0.0422 (inactive)
same,log fold change Tl+ flux,[10],0.023 (inactive)
same,log fold change Tl+ flux,R275C,0.0223 (inactive)
same,log fold change Tl+ flux,R275C/beta1,-0.00857 (inactive)
same,log fold change Tl+ flux,R275C/beta2Delta,-0.00135 (inactive)
same,log fold change Tl+ flux,R275C/beta4,-0.0226 (inactive)
same,log fold change Tl+ flux,R275C/Slo1WT/beta2,-0.0503 (inactive)
CC1(C)SC2C(NC(=O)Cc3ccccc3)C(=O)N2C1C(=O)O (stereo unspecified),parasite load remaining,[1],67.7% (inactive)
same,viability,[1],89.4%
same,fluorescence ratio,[2],1.02 (inactive)
same,inhibition,[3],-1.36% (inactive)
same,inhibition,[4],1.05% (inactive)
same,fluorescence ratio,[5],1 (inactive)
same,mean signal,[6],247 (inactive)
same,fold change,[7]; [12],0.988 (inactive)
same,fold change,[7]; [13],2.34
same,cell count,[7]; [14],10600
same,cell count,[7]; [15],10700
same,z-score,[9],-0.1 (inactive)
same,log fold change Tl+ flux,F380Y,-0.0498 (inactive)
same,log fold change Tl+ flux,F380Y/beta1,-0.0346 (inactive)
same,log fold change Tl+ flux,F380Y/beta2Delta,-0.00781 (inactive)
same,log fold change Tl+ flux,F380Y/beta4,0.000902 (inactive)
same,log fold change Tl+ flux,[10],0.0267 (inactive)
same,log fold change Tl+ flux,R275C,0.0404 (inactive)
same,log fold change Tl+ flux,R275C/beta1,-0.00964 (inactive)
same,log fold change Tl+ flux,R275C/beta2Delta,0.00389 (inactive)
same,log fold change Tl+ flux,R275C/beta4,-0.0356 (inactive)
same,log fold change Tl+ flux,R275C/Slo1WT/beta2,-0.096 (inactive)
